PLK1 PBD block = blocks phosphopeptide binding to human PLK1 polo-box domain; Potency, µM, without a hit: max response, negative = inhibition, actives largely listed as inhibitors; Plk1 PBD binding of FITC phosphopeptide, fluorescence polarization; actives 2.8% (n = 360,000); P53350; note: series mostly up to about 57 µM; % is set by controls: 0 for no effect and ±100 for the full control effect; nearly all actives have a fitted effect of over 65% in size
Target sequence (P53350 whole entry, looked up, the tested form may be a part): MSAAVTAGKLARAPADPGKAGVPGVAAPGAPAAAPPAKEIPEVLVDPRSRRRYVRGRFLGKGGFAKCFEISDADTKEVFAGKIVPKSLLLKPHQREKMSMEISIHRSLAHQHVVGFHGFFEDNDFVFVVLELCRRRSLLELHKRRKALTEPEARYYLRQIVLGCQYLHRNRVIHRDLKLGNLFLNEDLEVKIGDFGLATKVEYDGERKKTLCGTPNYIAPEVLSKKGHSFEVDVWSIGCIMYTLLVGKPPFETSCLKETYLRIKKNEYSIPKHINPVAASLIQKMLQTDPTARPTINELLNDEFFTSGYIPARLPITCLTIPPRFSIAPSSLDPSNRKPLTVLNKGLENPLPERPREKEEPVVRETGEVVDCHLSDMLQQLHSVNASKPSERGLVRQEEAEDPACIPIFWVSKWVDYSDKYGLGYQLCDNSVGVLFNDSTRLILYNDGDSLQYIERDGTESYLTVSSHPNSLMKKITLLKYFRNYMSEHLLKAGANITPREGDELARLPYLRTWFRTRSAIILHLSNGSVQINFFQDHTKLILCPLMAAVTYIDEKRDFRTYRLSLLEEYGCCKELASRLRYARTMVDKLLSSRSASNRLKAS
JMJD2A Tudor inh = blocks the human JMJD2A Tudor domain; O75164; Potency, µM (titrated, usually from 114 µM), for the others: at the top dose activity change, negative = inhibition, actives largely listed as inhibitors; AlphaScreen JMJD2A-Tudor / H3K4me3 peptide binding; AID 504339; actives 4.4% (n = 390,000); note: % is set by controls: 0 for no effect and ±100 for the full control effect; nearly all actives have a fitted effect of over 50% in size
HP1b chromo inh = blocks HP1-beta chromodomain binding to methylated histone tails. actives 0.56% (n = 390,000). P83916. AID 540317. Potency, µM (top dose mostly 114 µM), for the others: at the top dose activity change, negative = inhibition, most hits filed as inhibitors. AlphaScreen HP1-beta / biotin-H3K9me3 peptide binding; note: nearly all actives have a fitted effect of over 70% in size
Target sequence (P83916 whole entry, looked up): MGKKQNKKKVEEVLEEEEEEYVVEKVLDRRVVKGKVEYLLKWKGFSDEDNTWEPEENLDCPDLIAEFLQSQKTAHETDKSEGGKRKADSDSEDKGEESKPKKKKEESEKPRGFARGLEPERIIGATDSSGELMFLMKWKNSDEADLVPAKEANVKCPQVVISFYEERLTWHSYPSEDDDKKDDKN
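HP1-beta protein (50 nM final) preincubated 30 min at room temperature with biotinylated H3(1-18)K9me3 peptide (50 nM) in PBS pH 7.4, 0.01% Tween-20, then compound added for 30 min. AlphaScreen streptavidin donor/nickel chelate acceptor beads (10 ug/mL final), 30 min dark, luminescence read.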
BAZ2B block = inhibitors of human BAZ2B bromodomain. actives 4.4% (n = 360,000). Potency, µM (titrated, usually from 114 µM), for inactives: at the highest dose activity change, negative = inhibition, hits mostly inhibitors. AlphaScreen BAZ2B-H3K14Ac peptide displacement. Q9UIF8; note: % is set by controls: 0 for no effect and ±100 for the full control effect; nearly all actives have a fitted effect of over 60% in size
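AlphaScreen displacement: compounds (up to 110uM) incubated 30 min at room temperature with a preformed 50 nM BAZ2B/50 nM biotinylated H3K14Ac peptide complex in PBS pH 7.4 with Tween-20. Donor and acceptor beads at 10 ug/mL final added, 20 min light-protected before reading.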
G9a block = inhibitors of human histone lysine methyltransferase G9a | Potency, µM (titrated, usually from 102 µM), without a hit: at the top dose activity, negative = inhibition, usual class: inhibitors | actives 8.8% (n = 350,000) | G9a H3K9 monomethylation, AlphaScreen, 2 h; note: % is set by controls: 0 for no effect and ±100 for the full control effect; nearly all actives have a fitted effect of over 75% in size
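AlphaScreen read-out: biotin-H3K9 peptide (500 nM) methylation by 20 nM enzyme with 20 uM SAM, 2 h at room temperature after 15 min compound preincubation; anti-monomethyl H3K9 antibody plus donor/acceptor beads, 10 min dark.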
Sfp inh = inhibitors of Bacillus subtilis Sfp phosphopantetheinyl transferase | Q9F4F7 | Biochemical Sfp PPTase activity, qHTS | Potency, µM, inactives show largest response in the series, negative = inhibition, hits mostly inhibitors | actives 3.5% (n = 310,000) | AID 1490;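 note: the enzyme is Sfp with the accession as filed and its product quenches rhodamine fluorescence; 0% = enzyme reaction without inhibitor and -100% = no enzyme wells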
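Step 1, compound plus 15 nM Sfp-PPTase, 15 min, room temperature. Step 2, add rhodamine-CoA (5 uM) and BHQ-2-YbbR (12.5 uM). Step 3, read 525/598 nm fluorescence at 0 and 30 min.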
Starred values were filed as active, the others as inactive; ? = inconclusive; . = not tested or not shown; [ ] = dose if it differs, or a comment. Compounds with a hit are over-represented: about 12% of the library has one in this group of screens. Calls come from the whole dose curve; as a rule, active = well fitted curve in the direction sought with a large enough effect; inconclusive = small, poorly fitted or top-dose-only effect, or another doubt; inactive = no such curve, though single readings can be large; an effect the other way counts as inactive or inconclusive. Potency is the fitted concentration of half-maximal effect.

SMILES	PLK1 PBD block	JMJD2A Tudor inh	HP1b chromo inh	BAZ2B block	G9a block	Sfp inh
Cc1ccc2[nH]c(=O)c(Cc3ccccc3)c(O)c2c1	-6.9%	-3.0%[11.4 µM]	44.4%	?	8.91µM*	?
CCOC(=O)CC1=NN(c2ccccc2)C(=O)C1	?	-30.3%	-2.4%	-11.9%	.	-10.0%
CCN1CCN(C(=O)C2CCN(Cc3cc(Cl)ccc3O)CC2)CC1	-0.7%	10µM*	?	?	10µM*	-12.2%
CC(C)(C)C1CCc2nc(NC(=O)Cc3ccccc3)sc2C1 (stereo unspecified)	.	-1.3%	33.9%	7.1%	-8.7%[59 µM]	.
O=c1c2c3c(sc2nc2n1CCC2)CCC3	-9.9%	-14.1%	40.7%	-0.6%	5.2%[59 µM]	5.5%
COc1ccccc1NC(=O)CSc1nc(-c2ccc(C(C)(C)C)cc2)c(C#N)c(=O)[nH]1	.	-33.8%	26.1%	79.4µM*	-50.8%[59 µM]	.
C=CCn1c(-c2csc(-c3ccccc3)n2)n[nH]c1=S	-23.1%	-18.4%	33.7%	1.3%	1.78µM*	-25.0%
Cc1ccc(NC(=O)CSc2ncccn2)cc1S(=O)(=O)N1CCCCC1	-12.7%	-13.5%	26.9%	6.3%	?	.
CC1(C)CC(=O)C(N=Nc2ccc(-c3ccccc3)cc2)=C(O)C1	-5.1%	?	10.4%	-18.0%	-11.8%	24.5%
O=C(CCC1CCCN(C(=O)CC2=CCCCC2)C1)N1CCN(c2ccccn2)CC1 (stereo unspecified)	8.44µM*	14.1µM*	-16.5%	-3.4%	13.7%	-1.1%
O=c1cc(CN2CCCc3ccccc32)nc2sccn12	?	-21.8%	21.1%	-14.2%	?	-25.7%
CN(C)S(=O)(=O)c1cccc(NC(=O)COC(=O)COc2ccc(Br)cc2)c1	26.7µM*	-16.9%[11.4 µM]	12.0%	-0.4%	14.0%[12.7 µM]	22.4%
COc1ccc(S(=O)(=O)N2CCC(C(=O)Oc3cccc(C)c3)CC2)cc1OC	-16.7%	-13.6%	26.8%	-6.6%	1.9%	-0.7%
CSc1ccc(OC2CCCCC2NS(=O)(=O)c2ccccc2)cc1 (stereo unspecified)	23.8µM*	?	-11.6%	-34.5%	-7.2%[59 µM]	-0.7%
COC(=O)N1C(C)=Cc2ccccc2C1C/C(C)=C/C(C)=O (stereo unspecified)	.	.	.	.	.	-0.4%
COC(=O)c1sccc1S(=O)(=O)Nc1ccc(C(O)(C(F)(F)F)C(F)(F)F)cc1	-7.5%	.	.	.	.	.
O=C(N/N=C/c1c(O)ccc2ccccc12)c1cccc(C(F)(F)F)c1	35.4%	-24.4%	25.9%	-6.4%	-8.5%[59 µM]	12.1%
CC1Cc2nc(SCC(=O)NC3CCCCC3)n(C)c(=O)c2S1 (stereo unspecified)	-13.0%	-26.0%	32.9%	7.2%	-26.5%[59 µM]	20µM*
COc1ccc(Cl)cc1C(=O)NNC(=O)C1COc2ccccc2O1 (stereo unspecified)	23.8µM*	22.4µM*	-9.7%	-11.6%	6.2%	10.8%
O=C(NC(=S)N(CCO)Cc1ccccc1)c1ccc(S(=O)(=O)N2CCCC2)cc1	-17.8%	-2.3%[11.4 µM]	8.8%	.	4.4%	9.7%
O=C1/C(=C/c2cccc(Br)c2)SC(=S)N1/N=C/c1cc([N+](=O)[O-])ccc1O	18.9µM*	?	-3.7%	35.5µM*	39.8µM*	-17.5%
CCOC(=O)C(C(=O)OCC)c1cc(Br)c2noc3c2c1C(=O)c1ccccc1-3	1.89µM*	50.1µM*	?	7.94µM*	2.51µM*	0.708µM*
CCN(Cc1ccccc1)S(=O)(=O)c1ccc(C(=O)N(CCCN(C)C)c2nc3ccc(F)cc3s2)cc1	0.2%	?	-2.1%	28.2µM*	.	89.1µM*
COc1ccc(OCC(=O)NNC(=S)NC(=O)c2ccc([N+](=O)[O-])cc2)cc1	23.8µM*	-24.7%	-16.5%	-15.6%	1.12µM*	31.6µM*
O=C(CS(=O)(=O)c1c[nH]c2ccccc12)N1CCCCCC1	-10.5%	6.5%	26.3%	.	-2.6%	10.2%
SMILES	PLK1 PBD block	JMJD2A Tudor inh	HP1b chromo inh	BAZ2B block	G9a block	Sfp inh
O=C(O)C1C2CCC(O2)C1C(=O)Nc1ccc(O)cc1 (stereo unspecified)	4.8%	11.6%	20.1%	-14.0%	?	?
CS(=O)(=O)Nc1ccc(Cc2ccc(NS(C)(=O)=O)cc2)cc1	-7.0%	7.1%	31.2%	1.1%	-22.5%[12.7 µM]	11.7%
CC(C)(CNC(=O)c1cccs1)N1CCOCC1	-16.8%	2.0%	23.3%	10.5%	-4.4%[12.7 µM]	.
CCCS(=O)(=O)NC(=O)C1(C)CCCN(C(=O)c2cc(F)ccc2C)C1 (stereo unspecified)	2.2%	.	.	.	.	.
COCCN1C(=O)C(=O)/C(=C(/O)c2ccc(S(=O)(=O)N3CCCCC3)cc2)C1c1ccc(O)c(OC)c1 (stereo unspecified)	-18.0%	89.1µM*	48.4%	-11.5%[57.1 µM]	70.8µM*	0.4%
COc1ccc(C2NC(=O)C(C#N)=C(S)N2c2ccccc2)cc1OC (stereo unspecified)	-18.1%	-6.2%	43.3%	-30.7%	44.7µM*	20µM*
O=C1OCc2ccc([N+](=O)[O-])cc21	-0.8%	2.1%	37.0%	.	.	.
CC1=NN=C(c2ccccc2)C(c2c[nH]c3ccccc23)N1O (stereo unspecified)	-12.6%	-18.8%	-9.9%	-10.5%	?	27.0%
CCOC(=O)C(Sc1nnc(-c2ccncc2)o1)C(C)=O (stereo unspecified)	-10.2%	?	9.9%	3.1%	7.94µM*	-1.2%
COc1ccc(-c2sc3cc(OC)c(OC)cc3c2C#CC(C)(C)O)cc1	2.5%	-26.2%	27.8%	?	13.4%[0.501 µM]	.
O=C(CNC(=O)c1ccccc1)N/N=C/c1cc(Br)ccc1O	5.8%	-4.0%	42.7%	7.5%	22.6%[59 µM]	6.8%
N#Cc1ccccc1NC(=O)COC(=O)c1cccs1	-3.2%	2.7%	31.3%	.	.	.
CN1CCN(C(=S)Nc2ccc([N+](=O)[O-])cc2)CC1	-17.4%	-19.9%	18.8%	?	-11.0%[0.0925 µM]	89.1µM*
CC(C)c1ccccc1NC(=O)C(Cc1c[nH]c2ccccc12)NC(=O)OC(C)(C)C (stereo unspecified)	.	?	25.2%	-24.5%	12.0%[59 µM]	.
C=CCn1c(CNC(=O)c2cccs2)nnc1SCC(=O)Nc1ccc(C(=O)O)cc1	-9.6%	-25.2%	11.9%	-7.9%	?	-12.1%
Cc1nnc(SCC(=O)N2CCN(C(=O)c3ccco3)CC2)n1C	-0.6%	10.5%	55.0%	2.6%	?	.
O=C(CCl)N1c2ccccc2Oc2ccc3ccccc3c21	8.44µM*	56.2µM*	70.8µM*	.	.	.
Cc1cc2c(cc1C)N(C(=O)CSC1=NCCS1)C(C)(C)c1ssc(=S)c1-2	-4.9%	6.31µM*	?	8.91µM*	5.01µM*	6.8%

Source: PubChem (National Center for Advancing Translational Sciences (NCATS))
